PubChem BioAssay AID651704 (Broad Institute, 2012)
Hit rate of the full screen: of about 350,000 compounds, about 1,600 (0.46%) were called active.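 How the source made its calls: active means every replicate reaching a set inhibition limit, whatever the replicate mean (cut at about 25% in these data); inconclusive means mean inhibition reaches that limit but some replicates miss it; inactive means the rest.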 This excerpt belongs to a sample that is enriched for actives.

Biological target: Protein AF-9 (Homo sapiens) (UniProt P42568)
Experiment: inhibitors of AF4 peptide binding to AF9, primary screen, biochemical, AlphaScreen, biotin-AF4 peptide, FLAG-AF9, single point (AID 651704);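 further: 0% = plate neutral control median and 100% = total signal loss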
Conditions: at 10 µM, active compounds read high

Chain of Protein AF-9 (Homo sapiens) (P42568 whole entry, looked up): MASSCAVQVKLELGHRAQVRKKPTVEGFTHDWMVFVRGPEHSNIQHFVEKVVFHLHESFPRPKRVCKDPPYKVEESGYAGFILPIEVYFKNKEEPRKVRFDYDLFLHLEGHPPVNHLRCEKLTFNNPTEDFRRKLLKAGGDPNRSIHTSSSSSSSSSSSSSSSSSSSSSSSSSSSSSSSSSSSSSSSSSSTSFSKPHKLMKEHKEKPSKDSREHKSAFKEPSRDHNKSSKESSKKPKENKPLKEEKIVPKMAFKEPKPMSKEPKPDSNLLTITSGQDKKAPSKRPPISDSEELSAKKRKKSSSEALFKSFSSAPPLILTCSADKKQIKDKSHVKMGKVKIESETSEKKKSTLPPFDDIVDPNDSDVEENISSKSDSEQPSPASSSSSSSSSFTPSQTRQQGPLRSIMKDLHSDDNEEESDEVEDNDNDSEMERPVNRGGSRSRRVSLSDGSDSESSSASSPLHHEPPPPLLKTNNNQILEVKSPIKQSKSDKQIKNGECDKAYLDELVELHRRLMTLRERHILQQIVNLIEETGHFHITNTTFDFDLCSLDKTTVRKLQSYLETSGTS

inhibition, inactive:
Cc1cc2oc(=O)cc(CN3CCN(Cc4ccccc4)CC3)c2cc1C 2.48%, Cc1ccc(S(=O)(=O)Nc2ccc3c(c2)C(=O)N([C@@H](C)CO)C[C@@H](C)[C@@H](CN(C)S(=O)(=O)c2ccc(C)cc2)O3)cc1 -1.03%, O=C(c1ccc(F)cc1)n1cc(C(=S)N2CCOCC2)c2ccccc21 9.22%, C[C@H]1CN([C@@H](C)CO)C(=O)c2c(c3ccccc3n2C)-c2ccccc2CO[C@H]1CN(C)Cc1ccc2c(c1)OCO2 1.72%, Cc1ccccc1C(=O)Nc1ccccc1NC(=O)c1ccccc1C 0.679%, O=C(NCCc1ccc(C(F)(F)F)cc1)c1ccc2c(c1)OCO2 -0.679%, CC(=O)c1c(N2CCOCC2)nc(=S)n(-c2cc(C)ccc2C)c1C 11.8%, C/C(=N\NC(=O)c1ccccc1F)c1ccccn1 -1.33%, O=C(CN1CCOCC1)N1CCCCN2[C@H](C1)[C@H](c1ccc(-c3ccccc3F)cc1)[C@@H]2CO -4.58%, CC(C)CC#Cc1ccc2c(c1)O[C@@H](CN(C)C(=O)Nc1ccccc1F)[C@@H](C)CN([C@@H](C)CO)S2(=O)=O 1.25%, Cc1noc(C)c1NC(=O)Nc1ccc2c(c1)CC(=O)N([C@H](C)CO)C[C@@H](C)[C@@H](CN(C)S(=O)(=O)c1ccc(Cl)cc1)O2 -0.675%, COc1cccc(CNC(=O)CN2C(=O)NC(Cc3ccccc3)(c3ccccc3)C2=O)c1 (stereo not drawn) -3.3%, O=C(c1ccccn1)N1CC2(C1)[C@@H](c1ccccc1)[C@@H](CO)N2C(=O)C1CCC1 0.755%, CCNC(=O)C[C@H]1CC[C@@H](NC(=O)C2CCOCC2)[C@@H](CO)O1 1.25%, C[C@H](CO)N1C[C@H](C)[C@@H](CN(C)Cc2ccc(Oc3ccccc3)cc2)Oc2ccc(NS(=O)(=O)c3ccc(F)cc3)cc2CC1=O 1.77%, Cc1noc(C)c1NC(=O)N(C)C[C@@H]1OCCCC[C@@H](C)Oc2ccc(NC(=O)C3CCCCC3)cc2C(=O)N([C@@H](C)CO)C[C@H]1C -0.114%, C[C@@H]1CN([C@H](C)CO)C(=O)c2c(c3ccccc3n2C)-c2ccccc2CO[C@H]1CN(C)Cc1ccc(F)cc1 -2.73%, COc1cccc(C2c3[nH]c4ccccc4c3CCN2Cc2cccc(C)n2)c1 (stereo not drawn) 16.4%, O=C(C[C@H]1CC[C@H]2[C@@H](COC[C@H](O)CN2C(=O)Nc2ccc(Cl)cc2)O1)NCC1CC1 2.2%, C[C@@H]1CN([C@@H](C)CO)C(=O)CCCn2nncc2CO[C@H]1CN(C)C(=O)CCCN(C)C -5.71%, O=C(NCCCN1CCOCC1)c1ccc([N+](=O)[O-])cc1[N+](=O)[O-] -2.14%, COc1ccc(CNC(=O)C[C@@H]2CC[C@H](NC(=O)c3cccc(F)c3)[C@H](CO)O2)cc1 0.518%, COCC#Cc1ccc2c(c1)O[C@@H](CN(C)Cc1ccccn1)[C@@H](C)CN([C@@H](C)CO)S2(=O)=O -4.38%, CCOC(=O)c1[nH]ncc1CN1CCCC(C(=O)c2ccc(OC)cc2C)C1 (stereo not drawn) -1.02%, COc1ccc(NC(=O)Nc2ccc3c(c2)[C@H]2C[C@H](CC(=O)NC4CCCC4)O[C@@H](CO)[C@H]2O3)cc1 0.232%, Cn1cnc(CCNC(=O)C[C@H]2CC[C@H]3[C@@H](COC[C@@H](O)CN3C(=O)Nc3ccc(C(F)(F)F)cc3)O2)c1 4.5%, C#CCOCCOCCOCCNc1nc(N2CCN(C(=O)[C@H](CCC(=O)O)n3cc(C(N)CO)nn3)CC2)nc(N2CCN(C(=O)[C@H](Cc3ccc(O)cc3)n3cc(C(N)[C@H](C)CC)nn3)CC2)n1 (stereo partly drawn) 2.1%, CCCNC(=O)N1CCC2(CC1)CN(Cc1ccccc1)[C@H](CO)c1[nH]c3cc(OC)ccc3c12 1.99%, CO[C@@H]1CN(C)C(=O)c2ccc(NC(=O)C3CC3)cc2OC[C@H](C)N(C(=O)c2ccccc2)C[C@@H]1C -0.663%, Cc1noc(C)c1NC(=O)N(C)C[C@H]1Oc2ccc(N(C)C)cc2CC(=O)N([C@H](C)CO)C[C@H]1C -0.871%, COCC(=O)Nc1ccc2c(c1)OC[C@@H](C)N(Cc1cocn1)C[C@@H](C)[C@@H](OC)CN(C)C2=O -2.07%, COc1ccc2c3c([nH]c2c1)[C@@H](CO)N(Cc1cccc(F)c1)CC31CN(CC2CC2)C1 23.8%, O=C(NCc1ccccc1)C1CCCN(c2nc3ccsc3c(=O)s2)C1 (stereo not drawn) -3.41%, COc1ccc2c3c(n(C)c2c1)[C@@H](CO)N(Cc1ccccc1)CC31CN(C(=O)C2CC2)C1 2.25%

inhibition, active:
COc1ccc2c(c1)c(=Cc1ccc(N(C)C)cc1)c1cc(-c3ccccc3)[n+](C)n12 67.9%, COc1ccc2c3c([nH]c2c1)[C@H](CO)N(Cc1cccc(F)c1)CC31CCN(CC2CC2)CC1 35.1%, C[C@H]1CN([C@@H](C)CO)C(=O)c2c(c3ccccc3n2C)-c2ccccc2CO[C@@H]1CN(C)Cc1ccc2c(c1)OCCN2C 34.3%, COc1ccc(N2CCN(C3CCCCC3NS(=O)(=O)c3ccccc3)CC2)cc1 (stereo not drawn) 36.3%, COC(=O)c1c(C)oc(C)c1S(=O)(=O)NCc1ccc(Cl)cc1 28.9%, O=C(CNC(=O)OCc1ccccc1)NC1CCCCNC1=O (stereo not drawn) 48%, C[C@@H]1CCCCO[C@H](CN(C)Cc2ccc(C(F)(F)F)cc2)[C@H](C)CN([C@@H](C)CO)C(=O)c2cc(N(C)C)ccc2O1 29.4%, Cc1cc2c(cc1C)NC1(C[C@H]3CCC(=O)N4CC[C@@H](C1)[C@@H]34)C(=NC(C)(C)CC(C)(C)C)N2 (stereo partly drawn) 54.9%, Cc1cc(N=Nc2ccc3ccccc3c2)ccc1O 35.1%
